HepG2 tox = kills HepG2 cells in TGF-b inhibitor counter-screen; hit rate 0.76% among 410,000; Potency, µM (titrated, usually from 46.1 µM), inactives show at the highest dose activity change, negative = cytotoxicity, actives largely listed as cytotoxic; AID 588856; HepG2 CAGA-GFP viability, ATP luminescence, 18 h; further: potency means the concentration at half of the fitted maximal effect
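HepG2 CAGA-GFP cells (1000/well, DMEM with 1% FBS) received compound, then TGF-beta at 500 pg/mL final, and were incubated 18 hours at 37 degrees C. Viability was read by CellTiter-Glo luminescence. Media-only wells were set as complete cell-killing and DMSO as no toxicity.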
DRD3 agonist = activates the human D3 dopamine receptor. P35462. D3R DiscoveRx beta-arrestin cells, luminescence, 90 min. max activation, %. hit rate 0.58% among 410,000. AID 652048; in the data active means max activation above about 30%; further: 0% is about no effect
Target sequence (P35462 whole entry, looked up): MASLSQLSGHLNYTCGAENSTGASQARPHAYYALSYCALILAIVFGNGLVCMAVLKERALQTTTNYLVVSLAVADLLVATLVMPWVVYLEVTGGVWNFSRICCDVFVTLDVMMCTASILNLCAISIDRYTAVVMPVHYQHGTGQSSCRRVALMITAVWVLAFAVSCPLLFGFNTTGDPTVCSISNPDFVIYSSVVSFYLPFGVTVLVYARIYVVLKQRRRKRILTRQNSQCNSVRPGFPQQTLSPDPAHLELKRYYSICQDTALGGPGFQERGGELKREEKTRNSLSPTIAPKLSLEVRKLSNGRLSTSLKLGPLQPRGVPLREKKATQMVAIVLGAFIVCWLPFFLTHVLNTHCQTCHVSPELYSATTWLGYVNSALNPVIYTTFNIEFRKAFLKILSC
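Agonist mode: compounds and dopamine controls were applied to plated cells for 90 min at 37 degrees C after an overnight attachment at 1500 cells/well. Luminescent read-out followed 30 - 60 minutes at room temperature with DiscoveRx detection reagent.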
DRD3 antagonist = blocks the human D3 dopamine receptor | max response, negative = inhibition, % | D3R cells, DiscoveRx beta-arrestin luminescence, antagonist mode; hits give low values | hit rate 2.5% among 360,000 | AID 652054; in the data active means max response below about -50%; inconclusive means no clear call, values can overlap the other calls; further: on the % scale 0 is the no-effect control and ±100 the full control effect
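Cells plated overnight at 1500 cells/well, then exposed to library compounds with dopamine controls for 90 minutes at 37 degrees C. DiscoveRx reagent added for 30–60 minutes at room temperature; luminescence read, quantitative HTS format.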
TGFb inhibitor = TGF-b pathway inhibition; Potency, µM (highest dose often 46.1 µM), for the others: at the highest dose activity, negative = inhibition, usual class: inhibitors; hit rate 1.2% among 410,000; HepG2 CAGA-GFP TGF-b/SMAD3 reporter, GFP fluorescence, 18 h; TGF-beta stimulated, 500 pg/mL final; further: potency means the concentration at half of the fitted maximal effect; on the % scale 0 is the no-effect control and ±100 the full control effect; nearly all actives have a fitted effect of over 65% in size
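Cell-based qHTS in HEPG2 carrying a CAGA-GFP Smad reporter; compounds added before 500 pg/mL final TGF-beta, 18 h incubation at 37 degrees C, GFP fluorescence quantified per cell by imaging cytometry.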
S2 tox = reduces viability in counter-screen for ATXN expression inhibitors | Potency, µM (titrated, usually from 56.7 µM), hits mostly cytotoxic | S2 cells (HEK-293 line with an ATXN2-luciferase reporter) viability, CellTiter-Fluor protease fluorescence, 24 h | hit rate 0.49% among 400,000; further: potency means the concentration at half of the fitted maximal effect; nearly all actives have a fitted effect of over 40% in size
ATXN2 expr inh = ATXN2 expression inhibition. HEK-293 ATXN2-luciferase reporter, luminescence, 24 h. Potency, µM (doses to about 57 µM), inactives show at the top dose activity change, negative = inhibition, most hits filed as inhibitors. hit rate 0.72% among 360,000. AID 1745845; further: potency means the concentration at half of the fitted maximal effect; on the % scale 0 is the no-effect control and ±100 the full control effect; nearly all actives have a fitted effect of over 55% in size
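qHTS (up to 57 uM final) was run with 24 h compound exposure of reporter cells at 37 °C. Each well was multiplexed: SteadyGlo luminescence measured ATXN2-luciferase expression after a fluorogenic Gly-Phe-AFC viability readout (25 uM final).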
The depositor's hits bear a star; i = inactive; ? = inconclusive; / = not tested or not shown; ! = not active in a repeat; [ ] = another dose, or the depositor's remark. Sampled rows, rich in hits. Any-hit rate of the full collection: about 4.8%. Unless noted, the call rests on the fitted dose curve; in most records, active means well fitted curve in the direction sought with a large enough effect; inconclusive means small, poorly fitted or top-dose-only effect, or another doubt; inactive means no such curve, though single readings can be large; an effect the other way counts as inactive or inconclusive.

SMILES | HepG2 tox | DRD3 agonist | DRD3 antagonist | TGFb inhibitor | S2 tox | ATXN2 expr inh
CC1CCN(CCCCOc2cccc(C(C)C)c2)CC1 | -28% | -20 | -108* | -3% | i | -20%
CCN(CC)S(=O)(=O)c1cc(NC(=O)CN2CCN(c3ccccn3)CC2)ccc1C | 4% | 91* | 6 | -6% | ? | /
Cc1ccc(N2CC(NC(=O)Cc3cccs3)CC2=O)cc1C (stereo not given) | 1% | 9 | / | 2% | / | /
Cc1ccc(S(=O)(=O)Nc2nncs2)cc1 | 10% | -1 | -60* | -12% | i | -7%
O=c1c(Cc2ccccc2)c(O)c2cccc3c4c(n1c23)CCCC4 | -34% | -16 | -30 | 14µM* | ? | -6%
COc1cc(C#Cc2c(-c3cncn3C)n(C)c3ccc(-c4ccc(CN5CCOCC5)cc4)cc23)cc(OC)c1 | 1% | 57* | 132 | ? | i | ?
O=C1C(Cc2ccccc2)Nc2ncnc(N3CCCCC3)c2N1Cc1ccc(Br)cc1 (stereo not given) | 3.2µM*! | -46 | -99* | ? | i | -6%
CC(=O)c1ccc(-c2cccs2)s1 | -37% | 0 | -2 | 10µM* | i | -1%[11.3 µM]
Cc1ccc(S(=O)(=O)N2CCN(c3cc(-c4cccs4)nc4ccccc34)CC2)cc1 | -19% | / | / | 7% | / | /
COc1ccc(/C=C2\CN(Cc3ccccc3)C/C(=C\c3ccc(OC)cc3OC)C2=O)c(OC)c1 | -15% | 25 | 7 | 15% | ? | -26%
COCC(=O)N1c2nc(-c3ccco3)nn2C2(CCCCC2)[C@@H]2CCCC[C@@H]21 | 3% | 3 | / | 0% | / | /
CN(C)c1ccc2ccc3cccc4ccc1c2c34 | -27% | / | / | 50% | / | /
Cc1ccc(C2=NN(C(=O)CCl)C(c3cccs3)C2)o1 (stereo not given) | 8.9µM* | 8 | -18 | 8.9µM* | / | 7.5µM*
Nc1ccc(/C=C/c2ccnc3ccccc23)cc1 | -28% | / | / | -5% | / | /
Cc1cc(N/N=C/c2ccc(O)cc2O)nc(-c2ccccc2O)n1 | -41% | 16 | 54 | ? | ? | ?
COc1nn(-c2ccccc2)c(=O)c(Cl)c1Cl | 14µM* | -7 | -64* | 14µM* | ? | ?
O=C(Nc1nnc(-c2ccc3c(c2)CCCC3)o1)c1ccc(Cl)cc1Cl | -4% | -10 | 7 | ? | 40µM* | ?
O=c1[nH]ncc(N/N=C\c2cccnc2)c1Cl | -10% | -7 | 9 | 2% | i | /
COc1cccc(Cn2c(CNC(=O)CCc3ccccc3)nc3cccnc32)c1 | -20% | -3 | / | -19% | / | /
CCCCCCCNC(=O)COc1ccc2c(c1)C(=O)CC(C)(C)O2 | -16% | -5 | 16 | -16% | i | 0%
COc1ccc2nc3sc(C(=O)NCCCN4CCc5ccccc5C4)cc3cc2c1 | -57% | -24 | -88* | ? | ? | -23%
CCS(=O)(=O)N1CCC(C(=O)NCCCN2CCC(Cc3ccccc3)CC2)CC1 | -16% | -1 | -12 | -1% | i | 2%
CCCCCCCCc1ccc(CCC(N)(CO)CO)cc1 | / | / | / | / | / | 31µM*
CCOC(=O)c1cccc(NC(=O)N2CC(CC)Sc3ccccc32)c1 (stereo not given) | -2% | -3 | / | 0% | / | /
Cc1nc2cc(NC(=O)[C@@H]3C[C@@H](Sc4ccccn4)CN3Cc3ccccc3)ccc2s1 | / | / | / | / | i | /
SMILES | HepG2 tox | DRD3 agonist | DRD3 antagonist | TGFb inhibitor | S2 tox | ATXN2 expr inh
COc1cccc(/C=N/NC(=O)c2[nH]c(C)c(C(=O)N/N=C/c3cccc(OC)c3O)c2C)c1O | -46% | -5 | 16 | ? | i | 14µM*
O=C(NCCN1CCN(C(=O)c2ccc(F)cc2)CC1)c1ccc(F)cc1 | -6% | -10 | -79* | 17% | ? | -12%
CC(C)(C)C(=O)Nc1sc2c(c1C#N)CCC2 | 6% | 3 | -3 | 26% | i | 4%[11.3 µM]
C=CCN(CC=C)CCOc1cccc(Oc2ccccc2)c1 | 4% | -1 | -50* | -25% | / | /
C=CCN1c2ccc(Br)cc2C(=O)CS1(=O)=O | -12% | 2 | 0 | ? | i | 2%
CC[N+](CC)(CC)c1ccc(/C=C/c2ccnc3ccccc23)cc1 | -76% | / | / | 2.5µM* | / | /
CCCS(=O)(=O)N1CCC(C(=O)NCCN2CCC(Cc3ccccc3)CC2)CC1 | 0% | 5 | -57* | -20% | i | -5%
O=C1C(Cl)=C(NCc2ccco2)C(=O)c2ccccc21 | -109% | -7 | -14 | 11µM* | ? | -13%
CCCCCCSc1cccc(-c2nc3cc(C)ccn3c2NCc2ccccc2)c1 | -38% | 33*! | 7 | ? | ? | -24%
Oc1ccc(Cl)cc1CNc1ccc(Br)cn1 | -69% | -4 | -19 | ? | i | 56%
c1cncc(OC2CCN(Cc3ccc4c(c3)CN(Cc3nc5ccccc5s3)CCO4)CC2)c1 | / | / | / | / | i | /
Cc1ccc(N(CCC#N)C(=O)CCl)cc1C | 11µM* | 12 | 4 | ? | / | ?
CCc1cccc(C)c1Nc1c(-c2ccc(SC)cc2)nc2sccn12 | -39% | 7 | / | 20µM* | / | /
O=S(=O)(c1ccccc1)c1nc(-c2ccc(F)cc2)oc1NCc1ccccc1 | 108% | 7 | / | 143% | ? | -2%
CCOc1ccc(Nc2c(S(=O)(=O)c3ccccc3)cnc3ccc(F)cc23)cc1 | -23% | -17 | / | ? | i | ?
O=c1nc(-c2ccccc2)c2cc(Br)ccc2[nH]1 | -12% | -3 | 1 | 2% | i | -2%
O=C(CN1CCN(C/C=C/c2ccccc2)CC1)NC(=O)NC1CCCCC1 | -25% | -6 | -65* | 0% | i | 0%

Source: PubChem
